Test results from PubChem BioAssay (NCI).
The panel holds about 83,000 compounds, 20% with a hit somewhere; the sample as a whole holds those more often.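 Plates (96-well) were seeded with cells, treated with compound at one concentration, and incubated for 48 hours before percent growth was determined.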 A number with no mark means an inactive call. Activity calls are given as the source filed them. Rule for the calls: active = growth percent below 10; inactive = the rest.

Legend:
Experiment in all cases: NCI-60 one-dose screen, 48 h (100 = growth as untreated, 0 = no growth, -100 = all killed)
Settings in all cases: 10 µM unless noted
[1] = tested on: NCI-H23 lung
[2] = tested on: NCI-H226 lung
[3] = tested on: NCI-H322M lung
[4] = tested on: HOP-62 NSCLC
[5] = tested on: NCI-H460 lung
[6] = tested on: HOP-92 NSCLC
[7] = tested on: NCI-H522 lung
[8] = tested on: A549/ATCC NSCLC
[9] = tested on: 786-0 renal
[10] = tested on: COLO 205 colon

| SMILES | growth [1] | growth [2] | growth [3] | growth [4] | growth [5] | growth [6] | growth [7] | growth [8] | growth [9] | growth [10] |
| --- | --- | --- | --- | --- | --- | --- | --- | --- | --- | --- |
| Cc1cc(N2CCCC2)nc(N(CCNc2ccnc3cc(Cl)ccc23)Cc2ccco2)n1 | 9.57% (active) | 24.9% | 19.7% | 43.3% | 15.8% | -15% (active) | 49.9% | 48% | 4.55% (active) | 15.9% |
| COc1ccc(-c2c(-c3nc4ccc(N5CCOCC5)cc4[nH]3)[nH]c(C)c2C(C)=O)cc1 | 52.6% | 49.7% | 43.6% | 30.6% | 57.8% | 49.5% | 37.8% | 48.4% | 45.3% | 15.9% |
| C=C1C(=O)O[C@H]2[C@H]1CC/C(COC(=O)NCCc1c[nH]c3ccccc13)=C\CC[C@@]1(C)O[C@@H]21 | 59.5% | 57.3% | 83.2% | 57.7% | 54.2% | -52% (active) | -85.7% (active) | 66.9% | -50.3% (active) | -38.2% (active) |
| c1ccc(-c2nc(Nc3ccc(-c4nc5ccccc5[nH]4)cc3)nc(N3CCOCC3)n2)cc1 | -59.1% (active) | -19.3% (active) | -0.466% (active) | -64.5% (active) | -67.3% (active) | -66.3% (active) | -68.2% (active) | -68.4% (active) | -88.9% (active) | -68.8% (active) |
| Cn1c2c(Cl)c(Cl)ccc2c2c(C#N)c[nH]c(=O)c21 | 91% | 94.5% | 129% | 94.1% | 96.2% | 78.6% | 95.5% | 93.3% | 97.4% | 115% |
| O=S(=O)(NCCNc1cc(-c2cn(-c3ccccc3)nc2-c2cccc(O)c2)ccn1)c1ccc(Br)cc1 | 39.4% | 45% | 50.8% | 40.4% | 26% | 33.3% | 31.9% | 27.2% | 2.12% (active) | -64% (active) |
| COc1ccccc1-n1cnc(N)c1C(=O)c1cc(OC)c(OC)c(OC)c1 | 70% | 56.7% | 81.4% | 52.8% | 14.5% | 70.3% | 1.87% (active) | 47.9% | 37.9% | 66.1% |
| CCCCn1c(-c2ccc(O)cc2)cn2c3c(=O)[nH]c(=O)n(C)c3nc12 | 82.2% | 85% | 119% | 82% | 68.6% | 43.1% | 30.9% | 75% | 88.8% | 89.9% |
| CC(C)(C)c1ccc(OP(=S)(N/N=C/c2ccccc2O)Oc2ccc(C(C)(C)C)cc2)cc1 | 58.1% | 58.6% | 76.3% | 91.7% | 87% | 70.6% | 12.1% | 56.7% | 68.6% | 79.7% |
| O=[N+]([O-])c1cc(S(=O)(=O)c2ccc(F)c([N+](=O)[O-])c2)ccc1F | 103% | 109% | 110% | 121% | 99.3% | 88.6% | 89% | 102% | 100% | 83% |
| COc1cc(/C=C2\C(=O)N(CC(O)COc3cc(O)c4c(=O)cc(-c5ccccc5)oc4c3)c3ccccc32)cc(OC)c1O (stereo not given) | 88.8% | 99.7% | 96.5% | 87.9% | 85% | 82.4% | 64.1% | 95.4% | 98% | 113% |
| COc1ccc2nc(-c3c(-c4ccccc4)nc4ncccn34)[nH]c2c1 | 105% | 106% | 105% | 108% | 106% | 111% | 88.7% | 97.8% | 103% | 108% |
| CCCCC[C@H]1CC=C2C(=O)C(Cl)=C[C@@H]2CC=CCCCC(=O)O[C@@H](CCCCC)CC=C2C(=O)C(Cl)=C[C@@H]2CC=CCCCC(=O)O[C@@H](CCCCC)CC=C2C(=O)C(Cl)=C[C@@H]2CC=CCCCC(=O)O1 | 58.4% [8 µM] | 115% [8 µM] | 96.2% [8 µM] | 89.8% [8 µM] | 91% [8 µM] | 130% [8 µM] | 25.1% [8 µM] | 90.6% [8 µM] | 103% [8 µM] | 70.8% [8 µM] |
| C=C(C)[C@@H]1CC[C@]2(C(=O)O)CC[C@]3(C)[C@H](CC[C@@H]4[C@@]5(C)C/C(=C/c6ccc(OC)cc6)C(=O)C(C)(C)[C@@H]5CC[C@]43C)[C@@H]12 | 8.25% (active) | 25% | 30.4% | 23.8% | 1.81% (active) | 18.9% | 12.7% | 16.8% | 25.1% | 2.57% (active) |
| Cc1csc(Nc2nc(-c3cccc(Br)c3)nc(C(Cl)(Cl)Cl)n2)n1 | 85.6% | 110% | -29.9% (active) | 34% | 9.54% (active) | 51.2% | 97.1% | 5.62% (active) | 75.2% | 4.32% (active) |
| CCN(CC)c1ccc(/C=C/c2cc(C)c3ccccc3n2)cc1 | 64% | 61.1% | 101% | 46.7% | 43% | 82.2% | 31.3% | 53.9% | 94.6% | 24.7% |
| Cc1ccc(N(CC(=O)Nc2ccc(S(=O)(=O)NC3CCN(C)CC3)cc2)S(=O)(=O)c2ccc(Cl)cc2)cc1 | 90.7% | 87.7% | 88.9% | 96.2% | 8.12% (active) | 69.6% | 90.4% | 69.2% | 87.4% | -47.6% (active) |
| Cc1cc(Cl)nc(N(CCNc2ccnc3cc(Cl)ccc23)Cc2ccco2)n1 | 45.6% | 70.3% | 70.6% | 25.6% | 31.7% | 57% | 53.2% | 60.6% | -9.46% (active) | 50.9% |
| CCCCC[C@H]1C/C=C2/C(=O)C(Cl)=C[C@@H]2C/C=C\CCCC(=O)O[C@@H](CCCCC)C/C=C2/C(=O)C(Cl)=C[C@@H]2C/C=C\CCCC(=O)O1 | -24.7% (active) | -34.3% (active) | -31.2% (active) | -52.8% (active) | -27.2% (active) | -63.4% (active) | -67.3% (active) | -51.4% (active) | -66.9% (active) | -76.4% (active) |
| Cc1nn2c(-c3nc4cc(Cl)c(Cl)cc4[nH]3)c(-c3ccc(F)cc3)nc2s1 | 55.8% | 4.31% (active) | -20% (active) | -36.8% (active) | -13.4% (active) | -7.53% (active) | 65.2% | 5.51% (active) | -79.5% (active) | 17.7% |
| C[Si](C)(C)Cc1ccccc1 | 102% | 114% | 119% | 99.9% | 120% | 110% | 139% | 120% | 98% | 139% |
| Nc1ccccc1NC(=O)c1ccc(CN2CCC/C(=C\c3ccccn3)C2=O)cc1 | 29.3% | 52.8% | 39.8% | 41.8% | 17.9% | 46% | 21.1% | 26.2% | 44.5% | 1.53% (active) |
| CC(C)=CCC/C(C)=C/CC/C(C)=C/CSC[C@H](NC(=O)CCCCCN1CCN(C)CC1)C(=O)NC1CCCCCC1 | 58.1% | 82.1% | 88.7% | 91.7% | 2.84% (active) | 32.6% | 59.8% | 64.2% | 75.9% | -71% (active) |
| C=C(C)[C@@H]1CC[C@]2(CN)CC[C@]3(C)[C@H](CC[C@@H]4[C@@](C)(CCCN)[C@H](C(=C)C)CC[C@]43C)[C@@H]12 | 91.1% | 90.6% | 90.2% | 90.6% | 94.7% | 67.4% | 94% | 82.7% | 81.8% | 34.5% |
| Nc1ccc(Br)cn1 | 104% | 99.9% | 104% | 101% | 106% | 89.4% | 95.4% | 103% | 106% | 113% |
| C=C(C)[C@@H]1CC[C@]2(C(=O)N3CCN(CC)CC3)CC[C@]3(C)[C@H](CC[C@@H]4[C@@](C)(CCC(=O)N5CCN(CC)CC5)[C@H](C(=C)C)CC[C@]43C)[C@@H]12 | 74.4% | 79.6% | 89% | 88.7% | 25.1% | 52.2% | 77.9% | 57.4% | 0.392% (active) | 61.1% |
